This note sets out measurements from PubChem BioAssay AID485364 (National Center for Advancing Translational Sciences (NCATS), 2010).

In all, about 360,000 compounds went through this assay and about 11,000 (3.1%) were called active. Another 4% or so got no clear call; they are omitted. Calls come from the whole dose curve; as a rule, active = well fitted inhibition curve with a large enough effect; inconclusive = small, poorly fitted or top-dose-only effect; inactive = no such curve, though single readings can be large or run the other way. What follows is part of a selection rich in actives, with near analogues and random picks from the rest. Entries that show only a call come without a potency.
Potency is the fitted concentration of half-maximal effect.

This experiment addresses Schistosoma mansoni thioredoxin glutathione reductase (TGR) (UniProt Q962Y6). Put plainly: qHTS Assay for the Inhibitors of Schistosoma Mansoni Peroxiredoxins. Note: nearly all actives have a fitted effect of over 60% in size. Particulars: purified TGR, DTNB reduction, TNB absorbance 405 nm; series mostly up to 114 µM. The method, boiled down:
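First, TGR (20 nM dispensed) and NADPH were mixed with compound. Second, a 15 min room-temperature incubation followed. Third, further NADPH and then DTNB were added to start the reaction. Finally, TNB absorbance was monitored kinetically.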
In general terms: Quantitative high-throughput screening tests each substance at several concentrations.
Take `Cc1cc(C)cc(NC(=O)CSc2oc(-c3ccccc3)nc2S(=O)(=O)c2ccc(Cl)cc2)c1`: the Potency entry is “inactive”.
The value for `CCCn1c2ccccc2c2cnn(CC(=O)NCC3CCN(Cc4ccc(C)cc4)CC3)c(=O)c21` was “inactive”.
The result for `COc1cn(CC(=O)Nc2cccc(C)c2C)c(CN2CCCCC2)cc1=O` reads “inactive”; that for `Cc1ccccc1-n1nc(C)c2cc(C(=O)NC3CC3)sc21`, “inactive”.
The value for `CN(c1ccccc1)S(=O)(=O)c1ccc(Cl)c(C(=O)OCC(=O)N2CCOCC2)c1` was “inactive”.
Consider `CCOC(=O)c1ccccc1NC(=S)N1CCC(C(N)=O)CC1`, for which the Potency result is “inactive”.
The value for `O=C(OCC(=O)c1c[nH]c2ccccc12)c1cccc(O)c1` was “inactive”; that for `Cc1cccc(-c2nc(CS(=O)CC(=O)NC(C)CCc3ccccc3)c(C)o2)c1` (centres undefined) was 15.8 µM (active); that for `CC(=O)NCC(O)c1ccc([N+](=O)[O-])cc1` (centres undefined) was “inactive”.
On to `O=C(NCc1ccncc1)C(=O)NCc1ccco1`, for which the Potency result is “inactive”.
The result for `COC(=O)c1scc(-c2ccc(C)cc2)c1S(=O)(=O)Nc1cc(Cl)c(OC)cc1OC` reads “inactive”; that for `CCc1c(C)sc(NC(=O)C2c3ccccc3Oc3ccccc32)c1C(=O)OC(C)C`, “inactive”.
The result for `O=C(CSc1nc(-c2ccco2)cc(C(F)(F)F)n1)N1CCc2ccccc2C1` reads 11.2 µM (active); that for `O=c1[nH]c(O)c(C=Nc2cc(F)cc(F)c2)c(=O)[nH]1`, “inactive”.
The result for `CC(C)c1nc(CNC(=O)CC2C(=O)NCCN2Cc2ccoc2)cs1` (centres undefined) reads 35.5 µM (active); that for `CN(Cc1ccccc1)c1ccc(-c2nc(-c3ccccc3)no2)cc1[N+](=O)[O-]`, “inactive”; that for `NS(=O)(=O)c1ccc(CCNC(=O)CCCCCn2c(=O)[nH]c3ccccc3c2=O)cc1`, “inactive”.
Consider `COc1ccc(OCC(=O)Nc2cccc(C(=O)OCc3cc(=O)n4nc(C)sc4n3)c2)cc1`, for which the Potency entry was “inactive”.
Regarding `COc1ccc(NC(=O)CN(C)C(=O)c2cc(-c3ccc(C)o3)nc3ccccc23)cc1`, the Potency was 28.2 µM (active).
In the case of `Cc1ccccc1CN1CCC(CNC(=O)c2c(C)oc3ncnc(N4CCCCC4)c23)CC1`, the Potency result was “inactive”.
The result for `COc1ccc(C)cc1N(C)C(=O)c1c(C)oc2ncnc(N3CCOCC3)c12` reads “inactive”.
For the compound `Cc1ccc(Cl)cc1N1CCN(S(=O)(=O)c2cc3[nH]c(=O)c(=O)[nH]c3cc2C)CC1`, the Potency result was “inactive”.
The value for `Cc1ccc(CCNC(=O)c2ccc(CS(=O)(=O)Cc3cccc(C)c3)o2)cc1` was “inactive”; that for `Cc1c(NS(=O)(=O)c2ccc(Cl)cc2)c(=O)n(-c2ccccc2)n1C` was “inactive”.
Take `CC(C)C(=O)Nc1nc2c(s1)CC(C(C)(C)C)CC2` (centres undefined): the Potency entry is “inactive”.
The result for `Cc1cc(F)ccc1NC1(c2ccccc2)C(=O)c2ccccc2C1=O` reads “inactive”; that for `CN(C)[C@@H]1C(=O)C(C(N)=O)=C(O)[C@@]2(O)C(=O)C3=C(O)c4c(O)ccc(Cl)c4[C@@H](O)[C@H]3C[C@@H]12`, 39.8 µM (active); that for `CCc1cc2c(cc(C(=O)OC)n2Cc2nc(-c3ccc(C)cc3)oc2C)s1`, “inactive”.
For `O=C(CN1C(=O)CCn2nc(-c3ccccc3)cc21)NCc1ccccc1`, the Potency result is “inactive”.
